Inconclusive results are not listed. The source made the active and inactive calls. Unless noted, calls come from the whole dose curve; as a rule, active = well fitted curve in the direction sought with a large enough effect in the repeat runs; inconclusive = weak or mixed curves; inactive = no such curve, though single readings can be large; an effect the other way counts as inactive or inconclusive.
Legend:
[1] = qHTS assay to identify small molecule HDAC inhibitors (AID 1259364);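 note: wild-type HCT-116 cells with endogenous class I/II HDAC activity; top concentration of the series differs between compounds; nearly all actives have a fitted effect of over 45% in size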
Method in brief: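 After a 2 hr compound incubation (37C, 5% CO2), HCT-116 cells seeded at 1,500/well the day before received HDAC-Glo reagent; signal read as luminescence after 30 min at room temperature.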

[2] = qHTS assay to identify small molecule HDAC inhibitors - cell viability counter screen (AID 1259365); note: series mostly up to about 92 µM; nearly all actives have a fitted effect of over 50% in size
Method in brief: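 HCT-116 wild-type, overnight attachment; 2hr drug exposure, 37C; CellTiter-Glo luminescent ATP readout after 30min RT.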

[3] = qHTS assay to identify small molecule antagonists of the sonic hedgehog signaling (Shh) pathway - cell viability counter screen (AID 1259367); note: nearly all actives have a fitted effect of over 55% in size
Method in brief: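 Fluorescence read-out (CellTiter-Fluor, 1 hr at 37C) taken after 23 hr compound treatment of 3T3 Gli1-Luc cells stimulated with conditioned medium. Cells were seeded at 2,000 per well and pre-incubated 4 hr.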

[4] = qHTS assay to identify small molecule agonists of the sonic hedgehog signaling (Shh) pathway (AID 1259368; calls by dose curve;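 note: NIH/3T3-derived 3T3Gli1-Luc cells carrying a stable Gli1-driven firefly luciferase reporter; series mostly up to about 92 µM; nearly all actives have a fitted effect of over 15% in size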)
Method in brief: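 Stable NIH/3T3 Gli1-Luc reporter clone; 24 hr cpd exposure after a 4 hr settling period; luminescence endpoint.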

[5] = qHTS assay to identify small molecule antagonists of the sonic hedgehog signaling (Shh) pathway (AID 1259369; calls by dose curve; note: nearly all actives have a fitted effect of over 45% in size)
Method in brief: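 Gli1 transcriptional reporter (firefly Luc) in NIH/3T3 background, conditioned-medium activated. 24hr exposure, luminescence endpoint.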

[6] = qHTS assay to identify small molecule agonists of the androgen receptor (AR) signaling pathway in the presence of an antagonist - cell viability counter screen (AID 1259379);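 note: MDA-kb2 human breast cancer cells carrying an MMTV luciferase reporter; series mostly up to about 92 µM; nearly all actives have a fitted effect of over 25% in size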
Method in brief: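 Counter screen for cell viability run in parallel with the AR agonist-mode luciferase assay. MDA-kb2 cells were co-treated with nilutamide (3.0uM final) and compounds, then incubated 16 hr at 37C, and CellTiter-Fluor fluorescence was measured.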

[7] = qHTS assay to identify small molecule agonists of the estrogen receptor beta (ER-beta) signaling pathway - cell viability counter screen (AID 1259380); note: nearly all actives have a fitted effect of over 30% in size
Method in brief: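 In this qHTS counter screen, HEK293T cells carrying an ER-beta/UAS beta-lactamase reporter, grown in 2% charcoal-stripped FBS, received compound for 16 hr; ATP-based CellTiter-Glo luminescence was then read after 30 min at room temperature.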

[8] = qHTS assay to identify small molecule antagonists of the estrogen receptor beta (ER-beta) signaling pathway - cell viability counter screen (AID 1259382); note: series mostly up to about 92 µM; nearly all actives have a fitted effect of over 55% in size
Method in brief: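 HEK293T ER-beta-UAS-bla, 2% charcoal-stripped FBS; compounds + 1nM E2 16 hr 37C; CellTiter-Glo luminescence, 30 min RT.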

[9] = qHTS assay to identify small molecule agonists or antagonists of the thyroid stimulating hormone receptor (TSHR) signaling pathway - wild type cell line counter screen (AID 1259384; calls by dose curve)
Method in brief: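 Wild-type Hek293 cells, 800/well, 18 h at 37C, then compound with Ro20-1724 for 30 min RT. cAMP by HTRF (cAMP-d2/anti-cAMP cryptate), 1 h RT, fluorescence read. 15 concentrations, triplicates.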

[10] = molecular target: Thyrotropin receptor (Homo sapiens) (UniProt P16473); assay: qHTS assay to identify small molecule antagonists of the thyroid stimulating hormone receptor (TSHR) signaling pathway (AID 1259385; calls by dose curve; note: nearly all actives have a fitted effect of over 20% in size)
Thyrotropin receptor (Homo sapiens), sequence (P16473 whole entry, looked up): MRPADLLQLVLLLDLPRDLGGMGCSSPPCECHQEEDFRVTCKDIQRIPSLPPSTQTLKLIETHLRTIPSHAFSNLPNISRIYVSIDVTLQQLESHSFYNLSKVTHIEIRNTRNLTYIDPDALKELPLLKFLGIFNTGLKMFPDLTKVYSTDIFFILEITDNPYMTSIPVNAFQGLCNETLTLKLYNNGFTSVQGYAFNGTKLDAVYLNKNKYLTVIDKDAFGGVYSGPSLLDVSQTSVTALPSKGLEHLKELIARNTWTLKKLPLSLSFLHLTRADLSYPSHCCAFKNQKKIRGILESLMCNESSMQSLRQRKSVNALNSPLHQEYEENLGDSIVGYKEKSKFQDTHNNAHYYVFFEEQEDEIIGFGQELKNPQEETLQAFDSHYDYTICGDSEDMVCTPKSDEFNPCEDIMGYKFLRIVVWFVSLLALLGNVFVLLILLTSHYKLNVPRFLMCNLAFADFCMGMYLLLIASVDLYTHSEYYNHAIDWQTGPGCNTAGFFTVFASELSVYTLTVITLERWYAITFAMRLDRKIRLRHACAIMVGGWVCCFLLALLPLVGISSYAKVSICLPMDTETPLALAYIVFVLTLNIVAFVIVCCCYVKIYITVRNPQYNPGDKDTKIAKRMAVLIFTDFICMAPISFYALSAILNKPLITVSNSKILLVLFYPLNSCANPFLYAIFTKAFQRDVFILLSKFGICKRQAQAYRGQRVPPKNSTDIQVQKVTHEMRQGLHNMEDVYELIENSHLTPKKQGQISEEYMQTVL
Method in brief: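 TSHR-HEK293 cells (800/well) plated 18 h, then compounds with Ro20-1724 and TSH at 1.5 ng/mL final, 30 min at room temperature. cAMP quantified by HTRF (cAMP-d2/anti-cAMP-cryptate, 1 h); 15 concentrations in triplicate.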

[11] = qHTS assay to identify small molecule agonists of the estrogen receptor alpha (ER-alpha) signaling pathway in the presence of an antagonist - cell viability counter screen (AID 1259386);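 note: series mostly up to about 92 µM; cells exposed to compounds for 22 h at 37 °C before the viability read; nearly all actives have a fitted effect of over 30% in size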
Method in brief: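 Steps: 5-day stripped-FBS culture; seed and incubate 24hr; add ICI-182,780 (10.0nM final); pin 15-point compound titration; incubate 22hr at 37C; add CellTiter-Fluor at 21hr; read fluorescence.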

[12] = molecular target: Progesterone receptor (Homo sapiens) (UniProt P06401); assay: qHTS assay to identify small molecule agonists of the progesterone receptor (PR) signaling pathway (AID 1346784; calls by dose curve; note: nearly all actives have a fitted effect of over 30% in size)
Progesterone receptor (Homo sapiens), sequence (P06401 whole entry, looked up): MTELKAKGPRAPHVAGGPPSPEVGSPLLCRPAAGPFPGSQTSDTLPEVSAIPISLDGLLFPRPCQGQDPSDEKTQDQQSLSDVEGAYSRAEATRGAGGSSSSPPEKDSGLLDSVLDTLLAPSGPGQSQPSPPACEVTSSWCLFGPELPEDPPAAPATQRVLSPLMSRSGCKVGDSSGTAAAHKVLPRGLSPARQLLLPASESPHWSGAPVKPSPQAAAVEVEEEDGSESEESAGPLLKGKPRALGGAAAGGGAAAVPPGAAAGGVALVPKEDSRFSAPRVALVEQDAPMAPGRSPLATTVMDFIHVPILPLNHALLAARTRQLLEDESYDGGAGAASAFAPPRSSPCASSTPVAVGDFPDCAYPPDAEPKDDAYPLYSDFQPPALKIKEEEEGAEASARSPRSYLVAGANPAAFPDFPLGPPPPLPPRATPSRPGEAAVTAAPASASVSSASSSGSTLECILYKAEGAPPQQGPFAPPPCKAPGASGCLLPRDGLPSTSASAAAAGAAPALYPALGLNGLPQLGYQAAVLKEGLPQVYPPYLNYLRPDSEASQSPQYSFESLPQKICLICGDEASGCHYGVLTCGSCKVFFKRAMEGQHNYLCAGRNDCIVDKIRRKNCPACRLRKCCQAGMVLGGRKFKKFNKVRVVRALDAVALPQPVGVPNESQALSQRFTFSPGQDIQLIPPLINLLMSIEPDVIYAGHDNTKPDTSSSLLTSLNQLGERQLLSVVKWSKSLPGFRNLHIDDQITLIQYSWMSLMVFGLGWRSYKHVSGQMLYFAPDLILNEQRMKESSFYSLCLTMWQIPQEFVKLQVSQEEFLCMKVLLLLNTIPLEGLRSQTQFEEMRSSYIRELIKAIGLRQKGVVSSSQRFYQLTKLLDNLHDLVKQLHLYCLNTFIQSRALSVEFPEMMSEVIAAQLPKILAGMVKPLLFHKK
Method in brief: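 Fluorescence from LiveBLAzer B/G FRET substrate cleavage (2 hr, RT) reported PR activation in PR-UAS-bla HEK 293T cells treated 16 hr at 37C/5% CO2 with compounds; medium contained 2% charcoal-stripped FBS.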

[13] = molecular target: Progesterone receptor (Homo sapiens) (UniProt P06401); assay: qHTS assay to identify small molecule antagonists of the progesterone receptor (PR) signaling pathway (AID 1346795; active = well fitted inhibition curve with a large enough effect in the signal ratio in the repeat runs, not every such curve was filed as active; the % refers to the signal ratio)
Method in brief: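 Fluorescence intensity measured 2 hr after adding beta-lactamase FRET substrate to PR-UAS-bla HEK293T cells that had been co-treated 16 hr with compound and 1 nM R5020 (final concentration) in 2% charcoal-stripped FBS.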

[14] = qHTS assay to identify small molecule agonists of the progesterone receptor (PR) signaling pathway - cell viability counter screen (AID 1346799; calls by dose curve; note: nearly all actives have a fitted effect of over 45% in size)
Method in brief: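 In parallel with the beta-lactamase readout, cytotoxicity toward PR-UAS-bla HEK293T cells was measured by CellTiter-Glo luminescence following 16 hr compound incubation in 2% charcoal-stripped FBS medium.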

[15] = molecular target: Estrogen receptor beta (Homo sapiens) (UniProt Q92731); assay: qHTS assay to identify small molecule agonists of the estrogen receptor beta (ER-beta) signaling pathway (AID 1259377; active = well fitted activation curve with a large enough effect in the signal ratio in the repeat runs, not every such curve was filed as active; the % refers to the signal ratio)
Estrogen receptor beta (Homo sapiens), sequence (Q92731 whole entry, looked up): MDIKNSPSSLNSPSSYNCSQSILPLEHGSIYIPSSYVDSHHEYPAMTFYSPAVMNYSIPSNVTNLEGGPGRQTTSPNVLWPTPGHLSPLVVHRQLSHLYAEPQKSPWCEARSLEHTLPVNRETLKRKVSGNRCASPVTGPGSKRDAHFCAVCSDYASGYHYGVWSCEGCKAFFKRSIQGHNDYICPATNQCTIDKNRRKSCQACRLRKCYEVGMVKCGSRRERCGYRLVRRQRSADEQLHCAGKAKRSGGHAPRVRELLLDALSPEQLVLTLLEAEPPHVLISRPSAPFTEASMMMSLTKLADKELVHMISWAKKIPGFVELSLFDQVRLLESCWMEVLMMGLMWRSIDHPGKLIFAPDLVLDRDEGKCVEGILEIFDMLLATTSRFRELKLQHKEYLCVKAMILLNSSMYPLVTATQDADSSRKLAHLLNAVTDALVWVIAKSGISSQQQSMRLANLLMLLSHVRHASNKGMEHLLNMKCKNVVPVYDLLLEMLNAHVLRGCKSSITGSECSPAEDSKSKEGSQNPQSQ
Method in brief: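 qHTS in ER-beta-UAS-bla HEK293T cells: 6 hr settling, then 16 hr compound at 37C, then LiveBLAzer substrate 2 h at RT before fluorescence reading.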

[16] = molecular target: Estrogen receptor beta (Homo sapiens) (UniProt Q92731); assay: qHTS assay to identify small molecule antagonists of the estrogen receptor beta (ER-beta) signaling pathway (AID 1259378; active = well fitted inhibition curve with a large enough effect in the signal ratio in the repeat runs, not every such curve was filed as active; the % refers to the signal ratio)
Method in brief: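 ER-beta-UAS-bla HEK293T cells in 2% charcoal-stripped FBS medium treated with compound plus 1nM final 17-beta-estradiol for 16 hr at 37C. Beta-lactamase reporter read by FRET substrate fluorescence after 2 hours at room temperature.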

[17] = qHTS assay to identify small molecule antagonists of the progesterone receptor (PR) signaling pathway - cell viability counter screen (AID 1346798); note: series mostly up to about 92 µM; nearly all actives have a fitted effect of over 50% in size
Method in brief: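 CellTiter-Glo luminescence; PR-UAS-bla HEK293T, 3,000 cells/well; compound + R5020, 16 hr, 37C/5% CO2; 30 min RT before read.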

[18] = molecular target: Estrogen receptor (Homo sapiens) (UniProt P03372); assay: qHTS assay to identify small molecule agonists of the estrogen receptor alpha (ER-alpha) signaling pathway in the presence of an antagonist (AID 1259383; calls by dose curve; note: top concentration of the series differs between compounds; nearly all actives have a fitted effect of over 15% in size)
Estrogen receptor (Homo sapiens), sequence (P03372 whole entry, looked up): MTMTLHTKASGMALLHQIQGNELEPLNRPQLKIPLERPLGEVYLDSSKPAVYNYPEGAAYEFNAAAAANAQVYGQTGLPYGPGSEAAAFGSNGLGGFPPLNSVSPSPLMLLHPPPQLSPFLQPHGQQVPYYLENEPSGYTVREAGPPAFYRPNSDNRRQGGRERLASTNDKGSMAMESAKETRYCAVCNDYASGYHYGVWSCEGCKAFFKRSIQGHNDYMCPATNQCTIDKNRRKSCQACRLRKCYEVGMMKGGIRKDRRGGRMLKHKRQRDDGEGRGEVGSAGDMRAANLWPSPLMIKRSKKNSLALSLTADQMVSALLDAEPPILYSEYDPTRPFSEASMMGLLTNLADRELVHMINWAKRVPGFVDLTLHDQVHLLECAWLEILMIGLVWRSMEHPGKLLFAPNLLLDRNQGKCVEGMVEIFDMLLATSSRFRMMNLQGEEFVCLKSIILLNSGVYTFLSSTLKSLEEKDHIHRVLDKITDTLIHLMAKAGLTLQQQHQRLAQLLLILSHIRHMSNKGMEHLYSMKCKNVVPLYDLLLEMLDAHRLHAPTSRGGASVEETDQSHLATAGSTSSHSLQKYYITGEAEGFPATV
Method in brief: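 ER-alpha agonism measured under antagonist challenge: 10.0nM ICI-182,780 (final) plus compound, 15 concentrations, 22hr, VM7Luc4E2 ERE-luciferase cells. Read by luminescence.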

[19] = qHTS assay to identify small molecule agonists of the sonic hedgehog signaling (Shh) pathway - cell viability counter screen (AID 1259366); note: nearly all actives have a fitted effect of over 50% in size
Method in brief: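 Compounds in DMSO were pin-transferred onto 3T3 Gli1-Luc cells that had settled 4hr; plates then stood 24hr at 37C and 5% CO2. One hour before the end, CellTiter-Fluor was added and fluorescence recorded.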

[20] = molecular target: Androgen receptor (Homo sapiens) (UniProt P10275); assay: qHTS assay to identify small molecule agonists of the androgen receptor (AR) signaling pathway in the presence of an antagonist (AID 1259381; calls by dose curve; note: nearly all actives have a fitted effect of over 15% in size)
Androgen receptor (Homo sapiens), sequence (P10275 whole entry, looked up): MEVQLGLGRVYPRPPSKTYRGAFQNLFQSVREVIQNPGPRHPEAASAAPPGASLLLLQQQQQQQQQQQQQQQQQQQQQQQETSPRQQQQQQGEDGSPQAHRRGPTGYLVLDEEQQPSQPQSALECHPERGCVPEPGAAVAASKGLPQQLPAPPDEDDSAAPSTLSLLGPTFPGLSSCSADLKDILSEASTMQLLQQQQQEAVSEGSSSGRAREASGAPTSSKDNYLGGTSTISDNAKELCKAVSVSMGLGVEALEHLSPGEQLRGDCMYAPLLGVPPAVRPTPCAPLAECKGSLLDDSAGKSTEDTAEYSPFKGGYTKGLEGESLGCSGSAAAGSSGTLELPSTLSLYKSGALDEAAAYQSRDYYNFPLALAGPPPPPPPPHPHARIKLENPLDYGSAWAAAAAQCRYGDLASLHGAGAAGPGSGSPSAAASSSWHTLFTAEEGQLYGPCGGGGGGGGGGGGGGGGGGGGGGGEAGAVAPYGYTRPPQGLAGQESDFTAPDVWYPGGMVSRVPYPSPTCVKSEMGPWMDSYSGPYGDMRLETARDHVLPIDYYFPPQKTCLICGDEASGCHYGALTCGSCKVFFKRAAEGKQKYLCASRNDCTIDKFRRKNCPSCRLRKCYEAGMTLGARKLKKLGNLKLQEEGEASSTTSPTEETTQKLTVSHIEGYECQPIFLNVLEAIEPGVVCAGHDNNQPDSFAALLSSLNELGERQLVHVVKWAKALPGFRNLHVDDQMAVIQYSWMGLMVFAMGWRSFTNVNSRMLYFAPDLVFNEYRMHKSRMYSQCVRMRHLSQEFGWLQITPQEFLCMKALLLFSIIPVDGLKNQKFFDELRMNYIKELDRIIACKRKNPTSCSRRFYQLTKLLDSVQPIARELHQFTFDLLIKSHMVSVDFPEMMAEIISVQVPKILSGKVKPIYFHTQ
Method in brief: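 AR antagonist background: nilutamide 3.0uM final. Cell line: MDA-kb2, MMTV-driven luciferase, responsive to both AR and GR. Exposure 16hr, 37C, no CO2; ONE-Glo luminescence.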
% is set by controls: 0 for no effect and ±100 for the full control effect.

CCOC(CN1CCN(CC(C)C(=O)c2ccccc2)CC1)c1ccccc1 (configuration not stated)
inactive: activity change, negative = inhibition [1] 1.54% [at 19 µM] | activity change, negative = cytotoxicity [2] -3.08% [at 19 µM] | viability change, negative = cytotoxic [3] -0.0061% [at 19 µM] | activity change [4] 0.16% [at 18.9 µM] | activity change, negative = inhibition [5] -3.93% [at 19 µM] | activity change, negative = cytotoxicity [6] -6.08% [at 19 µM] | activity change, negative = cytotoxicity [7] -10.4% [at 19 µM] | activity change, negative = cytotoxicity [8] -10.1% [at 19 µM] | cAMP activity change [9] 5.14% [at 18.9 µM] | activity change, negative = inhibition [10] 0.0091% [at 19 µM] | activity change, negative = cytotoxicity [11] -9.47% [at 19 µM] | activation [12] 0.845% [at 19 µM] | activity change, negative = inhibition [13] 8.35% [at 18.9 µM] | activity change, negative = cytotoxicity [14] 2.31% [at 19 µM]

NCC1(Cc2noc(=O)[nH]2)CCCCC1
inactive: Potency [1] | outcome [2] | outcome [3] | Potency [5] | Potency [15] | Potency [16] | outcome [6] | outcome [7] | outcome [8] | outcome [9] | outcome [11] | Potency [13] | outcome [17]

CC(C)=CCC[C@@](C)(O)[C@H]1CC=C(C)CC1
inactive: Potency [1] | outcome [2] | outcome [4] | Potency [5] | Potency [16] | outcome [6] | outcome [7] | outcome [8] | outcome [9] | outcome [10] | Potency [13] | outcome [14]

N[C@@H](Cc1ccc(O)cc1)C(=O)O
inactive: activity change, negative = inhibition [1] 6.85% [at 8.39 µM] | activity change, negative = cytotoxicity [2] 0.0609% [at 8.39 µM] | viability change, negative = cytotoxic [3] 0.133% [at 8.39 µM] | activity change [4] -0.171% [at 8.39 µM] | activity change, negative = inhibition [5] 29.1% [at 8.39 µM] | activation [15] 4.88% [at 8.39 µM] | activity, negative = inhibition [16] -4.71% [at 8.39 µM] | activity change, negative = cytotoxicity [6] 0.232% [at 8.39 µM] | activity change, negative = cytotoxicity [7] 10.1% [at 8.39 µM] | activity change, negative = cytotoxicity [8] 2.66% [at 8.39 µM] | cAMP activity change [9] 6.84% [at 8.39 µM] | activity change, negative = inhibition [10] 3.38% [at 8.39 µM] | activity change, negative = cytotoxicity [11] 1.69% [at 8.39 µM] | activation [12] -2.73% [at 8.39 µM] | activity change, negative = inhibition [13] 7.58% [at 8.39 µM] | activity change, negative = cytotoxicity [17] -4.23% [at 8.39 µM]

CCCc1ccc(O)cc1
inactive: Potency [1] | outcome [2] | outcome [3] | Potency [5] | Potency [15] | Potency [16] | outcome [6] | outcome [7] | outcome [8] | Potency [18] | outcome [9] | outcome [11] | Potency [12] | Potency [13] | outcome [17] | outcome [14]

OC1OCCOC1O (configuration not stated)
inactive: Potency [1] | outcome [19] | outcome [3] | outcome [4] | Potency [5] | outcome [6] | outcome [8] | Potency [18] | outcome [9] | Potency [12] | Potency [13] | outcome [17]

CC(C)OC(=O)CCC(=O)OC(C)C
inactive: Potency [1] | outcome [2] | outcome [3] | Potency [15] | Potency [16] | outcome [6] | outcome [7] | outcome [8] | outcome [9] | outcome [10] | Potency [12] | Potency [13] | outcome [17] | outcome [14]

c1ccc2cnccc2c1
inactive: Potency [1] | outcome [2] | outcome [4] | Potency [5] | outcome [6] | outcome [7] | outcome [8] | outcome [11] | Potency [12] | outcome [17] | outcome [14]

CC(=O)OC1CCCCC1C(C)(C)C (configuration not stated)
inactive: outcome [2] | outcome [19] | outcome [3] | outcome [4] | Potency [5] | Potency [15] | Potency [16] | outcome [6] | outcome [7] | outcome [20] | outcome [8] | Potency [18] | outcome [9] | outcome [10] | outcome [11] | Potency [12] | Potency [13] | outcome [17] | outcome [14]

— PubChem BioAssay (Tox21)
